Screening data (PubChem BioAssay)
Candida biofilm: kills Candida albicans biofilms; C. albicans biofilm + clotrimazole, Alamar Blue; inhibition, % at 6 µM; 85,000 compounds, 0.14% hits; AID 834;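 active = inhibition above 20%; inactive = inhibition below 20%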;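 also: preformed 24 hr biofilms exposed to compound for 48 hr; 0% = biofilm without compound and 100% = blank killed by clotrimazole plus chlorhexidine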
D1 mod: allosterically modulates the human D1 dopamine receptor; HEK293 D1, CRE-luciferase, dopamine EC30 potentiation; actives deviate in either direction; B-score at 10 µM; 58,000 compounds, 5.9% hits; AID 641;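 active = luminescence count or its row- and column-corrected plate score outside the 99.7% band of the plate's sample wells, on either side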
hDAT+cocaine: changed human dopamine transporter uptake under cocaine IC80. Q01959. LLC-PK1 hDAT cells, [14C]-dopamine uptake with cocaine IC80; actives deviate in either direction. B-score at 10 µM. 110,000 compounds, 1.3% hits. AID 449768;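 active = Z score or B-score, a plate-position-corrected score, falls beyond the plate's 99.7% confidence bounds, in either direction; inactive = both scores lie inside the 99.7% bounds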;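 also: scored against the spread of the other compound wells on the same plate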
PLAP activator: human PLAP activation | P05187 | 96,000 compounds, 1.2% hits | activation fold at 20 µM | purified PLAP enzyme, luminescent substrate read-out; active compounds read high; in the data active = activation fold above about 2
HePTP inh: blocks human HePTP tyrosine phosphatase. 110,000 compounds, 0.64% hits. recombinant HePTP phosphatase activity, OD absorbance. AID 521. inhibition, % at 20 µM; in the data active = inhibition above about 50%;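 also: plate controls were vehicle for no effect and reference inhibitor for full effect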
Target sequence (P35236 whole entry, looked up): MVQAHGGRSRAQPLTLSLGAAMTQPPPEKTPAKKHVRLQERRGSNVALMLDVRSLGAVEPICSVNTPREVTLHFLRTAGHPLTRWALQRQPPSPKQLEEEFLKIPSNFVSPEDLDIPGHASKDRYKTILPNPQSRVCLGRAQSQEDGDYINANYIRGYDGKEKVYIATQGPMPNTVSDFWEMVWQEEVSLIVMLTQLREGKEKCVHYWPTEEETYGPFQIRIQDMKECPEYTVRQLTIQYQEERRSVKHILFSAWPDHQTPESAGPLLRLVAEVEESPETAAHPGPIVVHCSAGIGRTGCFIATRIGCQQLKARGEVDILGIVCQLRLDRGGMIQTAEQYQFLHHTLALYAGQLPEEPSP
TNAP act DEA: activators of human TNAP at intermediate phosphate acceptor. P05186. purified TNAP, CDP-star luminescence, 100 mM DEA, 30 min; active compounds read high; scale: 0 levamisole-inhibited, 1 vehicle-only enzyme. activation factor at 20 µM. 64,000 tested, under 10 active;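 active = activation factor of at least 2 at 20 µM, relative to controls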
D1 mod confirm: D1 receptor (human) allosteric modulation, confirmed; shares compounds with D1 mod; HEK293 D1 CRE-luciferase, dopamine EC30 potentiation; active compounds read high; luminescence at 10 µM; 2,200 compounds, 88% hits; AID 642;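 active = luminescence in either of two replicates above the same-plate mean plus 3 SD of the low-dose dopamine control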
D1 no dopamine: activates D1 CRE-luciferase signal without dopamine present; shares compounds with D1 mod; HEK293 D1 CRE-luciferase, luminescence, no dopamine; active compounds read high; 1,900 compounds, 0.8% hits; luminescence at 10 µM; in the data active = luminescence above about 3900
Isoprot counter: isoproterenol response counter-screen activity for D1 modulators; shares compounds with D1 mod; 2,200 compounds, 63% hits; HEK293 D1 CRE-luciferase, isoproterenol EC30 counter-screen; active compounds read high; luminescence at 10 µM;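 active = luminescence in either replicate above plate mean of wells with a partly effective reference agonist dose plus 3 SD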;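 also: isoproterenol raises cAMP through native beta-adrenoceptor Gs so signal bypasses D1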
An asterisk follows results filed as active; . = no result shown. This excerpt belongs to a sample that is enriched for hits.

SMILES | Candida biofilm | D1 mod | hDAT+cocaine | PLAP activator | HePTP inh | TNAP act DEA | D1 mod confirm | D1 no dopamine | Isoprot counter
COc1ccc(-c2nn(C)c(=O)c3ccccc23)cc1CNC(=O)c1ccco1 | . | 4.5* | 0.25 | . | . | . | 16184* | 1660 | 4044*
N#CCSc1nc2c(cc1C#N)CCCCCC2 | 4 | 7.9* | -0.94 | 0.9 | 5 | 0.9 | 11156* | 1660 | 3504*
CCCOC(=O)c1ccc(OCC(O)CN2C(=O)NC(C)(C)C2=O)cc1 (stereo not drawn) | 5 | . | -0.03 | 1 | -10 | 0.9 | . | . | .
COc1ccccc1Cc1noc(-c2ccc(Br)cc2)n1 | . | . | . | . | 3 | . | . | . | .
Cc1ccc(O)c(-c2cc(-c3ccccc3F)[nH]n2)c1 | 0 | . | -0.52 | 0.9 | . | . | . | . | .
COc1ccc(OC)c(/C=N/c2oc(-c3ccco3)c(-c3ccco3)c2C#N)c1 | -2 | 9.5* | -1.8 | 1.1 | 8 | 0.8 | 16404* | 1712 | 2776
COC(=O)CSC1=C(C#N)C(c2cccc(OC)c2)CC(=O)N1 (stereo not drawn) | -3 | 1.9* | -0.99 | 1 | 7 | 0.9 | 5484 | 1664 | 2468
COc1cc(C=O)ccc1OC(=O)c1cc(OC)c(OC)c(OC)c1 | . | . | . | . | -16 | . | . | . | .
CC(=O)c1cccc(NC(=O)N2CCC(c3nnc(SCC(N)=O)n3C)CC2)c1 | 6 | 3.3* | 0.59 | 0.9 | 9 | 0.9 | 4940 | . | 2372
O=C(/C=C/c1ccc(Cl)cc1)Nc1cccc([N+](=O)[O-])c1 | . | . | . | . | 18 | . | . | . | .
Cc1sc(NC(=O)c2cccc(Br)c2)nc1-c1ccccc1 | . | . | . | . | 6 | . | . | . | .
Cc1ccc(OCCOc2ccc(Cl)cc2C=O)cc1 | . | . | . | . | 6 | . | . | . | .
CC1CC(=O)C2=C(C1)Nc1ccccc1N(C(=O)COc1ccccc1)C2c1ccco1 (stereo not drawn) | -3 | 14* | 2.6 | 1 | 8 | 1 | 7072 | 1484 | 2428
CCCc1cc(Nc2cccc(OC)c2)n2ncnc2n1 | -6 | 5.2* | -0.48 | 2.3* | 16 | 1 | 10608* | . | 2992*
COc1ccccc1NC(=O)CC1Nc2ccccc2NC1=O (stereo not drawn) | 9 | 3.7* | 0.18 | 1.5 | -4 | 1 | 6444* | 1504 | 3404
O=C(Nc1ccccc1CO)c1ccccc1F | . | . | . | . | -1 | . | . | . | .
Clc1ccc(OCc2nnc3n2N=C(c2ccc4c(c2)OCCO4)CS3)c(Cl)c1 | 9 | 4* | -0.31 | 0.8 | 3 | 0.9 | 9040* | 1568 | 3300*
CC(C)OC(=O)CSc1nnc(-c2cnccn2)n1-c1ccc(Cl)cc1 | 0 | 3.4* | -1.5 | 1.7 | 6 | 1 | 11484* | 1664 | 3136
Cc1ccc(OCCN2C(=O)OC(C)(C)C2(C)O)cc1 (stereo not drawn) | 0 | 5.5* | -0.21 | 1 | 4 | 0.9 | 7404* | 1572 | 3264
Cc1cc2n(n1)C(c1ccccc1)Nc1ccccc1-2 (stereo not drawn) | 6 | 14* | -0.021 | 0.9 | -2 | 0.9 | 14996* | 1724 | 3876*
COc1cc(/C=N/N2C(=O)CSC2=S)ccc1OCCOc1ccc(C)c(C)c1 | . | . | . | . | 12 | . | . | . | .
COc1ccc2oc(=O)c(C(=O)NC3CCCCC3)cc2c1 | . | . | . | . | -4 | . | . | . | .
N#Cc1cc2ccccc2nc1SCC(=O)Nc1ccc(S(=O)(=O)N2CCCC2)cc1 | . | 2.5* | 0.81 | 1.5 | 2 | 0.7 | 9776* | 1832 | 2628
Cc1cc2n(n1)C(c1ccc3c(c1)OCO3)Nc1ccccc1-2 (stereo not drawn) | 5 | 11* | -0.36 | 0.9 | 7 | 0.9 | 17556* | . | 3560*
CCCCCn1c(=NC(=O)c2ccco2)c(C(=O)OCC)cc2c(=O)n3ccccc3nc21 | 8 | 3.2 | . | 1.2 | 3 | 0.9 | . | . | .
SMILES | Candida biofilm | D1 mod | hDAT+cocaine | PLAP activator | HePTP inh | TNAP act DEA | D1 mod confirm | D1 no dopamine | Isoprot counter
Cc1cc(=O)n(CC=C(Cl)Cl)c2ccccc12 | 0 | 2.9* | -1.5 | 0.9 | 3 | 0.9 | 7272* | 1672 | 2656
CSC1=[N+](c2ccccc2)C(O)C(C)CN1 (stereo not drawn) | . | . | . | . | 2 | . | . | . | .
Cc1cccc(C(NC(N)=O)c2ccccc2)c1 (stereo not drawn) | . | . | . | . | -2 | . | . | . | .
Cc1ccc(CNc2oc(-c3cccs3)nc2C#N)cc1 | 5 | 18* | 0.27 | 0.8 | 5 | 0.8 | 22592* | 1632 | 5144*
O=C1N=C(N2CCCC2)S/C1=C\c1ccc([N+](=O)[O-])cc1 | . | . | . | . | 7 | . | . | . | .
Cc1[nH]n(-c2ccccc2)c(=O)c1C=Nc1ccccc1Cl | . | . | . | . | 0 | . | . | . | .
O=C(N/N=C/c1cccc(Br)c1)C(Oc1ccccc1)Oc1ccccc1 | . | . | . | . | -4 | . | . | . | .
CCN(CC)CCNC(=O)c1nn(-c2ccc(C)cc2)c(=O)c2c1c1ccccc1n2C | 0 | 0.13 | 1.3 | 1.6 | 8 | 0.9 | . | . | .
CCOC(=O)c1[nH]c2ccccc2c1NC(C)=O | . | 0.39 | -1.3 | . | -3 | 0.9 | . | . | .
Nc1nc2sc3c(c2c(=O)s1)CCCC3 | 10 | 14* | -0.24 | 0.8 | 5 | 0.8 | 13312* | 1256 | 3388*
COc1ccc(CCNC(=O)CN2C(=O)c3ccccc3S2(=O)=O)cc1OC | 2 | 4.3* | -1.3 | 0.9 | 11 | 0.9 | 7364* | 1808 | 3356*
O=C(/C=C/c1ccccc1)NNc1ccc([N+](=O)[O-])cc1 | . | . | . | . | -12 | . | . | . | .
Cc1cccc(/C=N\NC(=O)COc2ccc(-c3ccccc3)cc2)c1O | . | . | . | . | 4 | . | . | . | .
C/C=C/Cn1c(N(C)Cc2ccccc2)nc2c1c(=O)[nH]c(=O)n2C | -4 | 7.3* | -0.35 | 1.3 | 12 | 0.9 | 21832* | 1976 | 10060*
CCC(=O)Nc1ccc(C(=O)Nc2cccnc2)cc1 | 6 | -0.75 | 0.26 | 0.9 | 6 | 0.9 | . | . | .
CCn1nc(NC(=O)c2cccnc2)c2cc3ccccc3nc21 | 11 | 6.6* | 1.4 | 0.9 | 9 | 0.8 | 7008* | 1544 | 2812*
Cc1cc(-c2ccc(/C=c3\sc4nc5c(C)cc(C)cc5n4c3=O)o2)c(C)c([N+](=O)[O-])c1 | . | . | . | . | -6 | . | . | . | .
CNC(=O)c1ccsc1NC(=O)c1ccc(Cl)s1 | 0 | 4.9* | -0.16 | 1 | 4 | 1 | 16692* | 1816 | 3356*
COC(=O)c1cc2sc(Cl)cc2n1CC(=O)N1CCCc2ccccc21 | 9 | 5.5* | -1.1 | 1.2 | 5 | 0.9 | 9576* | 1504 | 2776
